Data taken from ChEMBL document CHEMBL1157539, “Thousands of chemical starting points for antimalarial lead identification” (Nature, 2010).

What follows are compounds tested on HepG2 (assay: GSK_TCMDC: Percent inhibition of human HepG2 cell line. Test compounds present at 10uM.).
Assay type: functional
COc1ccc(C(=O)C2CCN(CCCCNC(=O)c3ccc(NC(=O)c4ccc(Cl)cc4)cc3)CC2)c(OC)c1 showed an Inhibition of 47%.
For O=C(Nc1cc(C(F)(F)F)cc(C(F)(F)F)c1)N1CCC(CCN2CCC(c3c[nH]c4ccccc34)CC2)CC1, the Inhibition was 17%.
O=C(/C=C/c1ccc(Cl)c(Cl)c1)NCCCCCN1CCC(CCCNC(=O)Nc2ccc(C(F)(F)F)cc2)CC1 showed an Inhibition of 0%.
CC1CCCCN1CCCNc1ncc2c(-c3ccc(NC(=O)Nc4cc(C(F)(F)F)ccc4F)c(F)c3)nn(C)c2n1.O=C(O)C(F)(F)F (stereo not given) gave an Inhibition of 27%.
Work on CC(=O)N1N=C(c2[nH]c3ccc(Br)cc3c2C)OC1c1ccccc1 (stereo not given) yielded an Inhibition of 8%.
In the case of CC(Cc1ccc(NC(=O)c2ccc(CC(C)NCc3ccc(Cl)c(Cl)c3)cc2)cc1)NCCc1cccc(Cl)c1 (stereo not given), the Inhibition is reported as 26%.
CCCCCCOc1ccc(C(=O)NCCCC2CCCN(CCCCCNC(=O)C=Cc3ccc(Cl)c(Cl)c3)C2)cc1 (stereo not given) showed an Inhibition of 20%.
In the case of CS(=O)(=O)N(CC(O)Cn1c2ccc(Cl)cc2c2cc(Cl)ccc21)c1ccccc1 (stereo not given), the Inhibition is reported as 2%.
CN1CCCN(Cc2ccc(-c3cccc(NC(=O)c4ccc(F)cc4)c3)cc2)CC1.O=C(O)C(F)(F)F gave an Inhibition of 29%.
COc1ccc(Cc2c(C)nc3nc(N)nc(N)c3c2C)cc1OC.Cl was tested, and the Inhibition was 66%.
In the case of Cc1[nH]c(C)c(-c2ccc(Oc3cccc(Cl)c3)cc2)c(=O)c1Br, the Inhibition is reported as 46%.
COc1ccccc1C1CCN(CCCCNC(=O)c2ccc(/C=C/c3cc(Cl)cc(Cl)c3)cc2)CC1 gave an Inhibition of 36%.
In the case of Cc1cc(OCCCN2CCCCC2)ccc1NC(=O)COc1ccc(Cl)cc1C(=O)c1cc(C#N)cc(C(F)(F)F)c1, the Inhibition is reported as 23%.
Compound O=C(O)C(F)(F)F.c1ccc(CNCc2cccc(-c3ccc(-c4nc5ccccc5[nH]4)s3)c2)cc1 has an Inhibition of 8%.
O=C(Nc1ccc(-c2ccccc2)s1)N[C@H]1CCN(Cc2ccc(OCCCN3CCCCC3)cc2)C1 gave an Inhibition of 5%.
Compound CCOC(=O)N(C)/N=C/[C@H](CCc1ccccc1)NC(=O)[C@H](CC(C)C)NC(=O)c1cc2cccc(OC)c2o1 has an Inhibition of 2%.
With CC(C)CC(C)NC(=O)C1Cc2c([nH]c3cc(Cl)ccc23)C2(CCN(CCc3ccccc3)CC2)N1 (stereo not given) the Inhibition was 15%.
Compound CC[C@H](NC(=O)c1c(CC2CCN(CC(C)=O)CC2)c(-c2ccccc2)nc2ccccc12)c1ccccc1 has an Inhibition of 7%.
N=C(N)Nc1nc(-c2cccc(NC(=O)Cc3ccccc3)c2)cs1 showed an Inhibition of 1%.
With O=C(/C=C/c1ccc(C(F)(F)F)cc1)NCCCCCN1CCN(C(=O)Nc2ccc(Cl)c(Cl)c2)CC1 the Inhibition was 37%.
Work on COc1ccc(CN2CCCN(Cc3cccc(NC(=O)c4cc5ccccc5s4)c3)CC2)cc1.O=C(O)C(F)(F)F yielded an Inhibition of 32%.
With Cl.O=C1CSc2ccc(CNC3CCN(CCc4c(F)cnc5ccc(F)cc45)CC3)nc2N1 the Inhibition was 13%.
CNC(=O)c1cc(S(=O)(=O)N2CCN(c3ccccn3)CC2)c(C)s1 was tested, and the Inhibition was 0%.
Cc1ccc(CNC(=O)c2cc3c(=O)n4cccc(C)c4nc3n(CCN3CCOCC3)c2=N)cc1 was tested, and the Inhibition was 31%.
Work on COc1ccc(-n2cc(C(=O)c3cc(Br)ccc3O)cc(C#N)c2=O)cc1Cl yielded an Inhibition of 29%.
Compound CN(C)C(CNC(=O)c1cc(-c2ccncc2)c(-c2cc3ccccc3[nH]2)o1)c1ccccc1.O=C(O)C(F)(F)F (stereo not given) has an Inhibition of 3%.
Work on CCn1c(Sc2ccc([N+](=O)[O-])c(C#N)c2)nnc1-c1ccc(Cl)cc1 yielded an Inhibition of 2%.
Work on CS(=O)(=O)CCNCc1cccc(-c2ccc3c(Nc4ccc(Oc5ccccc5)cc4)ccnc3c2)c1 yielded an Inhibition of 18%.
With CCn1c(C)c(C)c2cc(C(=O)Nc3ccon3)ccc21 the Inhibition was 3%.
For O=C(N[C@H]1CCN(CCc2ccc(O[C@H]3CCNC3)c(F)c2)C1)c1ccc(Cl)c(Cl)c1.O=C(O)C(F)(F)F, the Inhibition was 39%.
With O=C(CCCCCNC(=O)c1ccc(O)c(-c2ccc(Cl)c(Cl)c2)c1)NCCc1ccc(Cl)c(Cl)c1 the Inhibition was 57%.
In the case of Fc1ccc2[nH]c(-c3ccc(-c4cccc(CN5CCN(c6ccncc6)CC5)c4)cc3)nc2c1.O=C(O)C(F)(F)F, the Inhibition is reported as 66%.
Compound O=C(/C=C/c1ccc(Cl)c(Cl)c1)NCCCCCN1CCC(C(=O)Nc2cccc(Cl)c2)CC1 has an Inhibition of 48%.
In the case of Cc1cnc(C[S+]([O-])c2nc3cc(C(F)(F)F)ccc3[nH]2)cc1OCc1ccccc1 (stereo not given), the Inhibition is reported as 0%.
Work on Cc1ccccc1C1CCN(c2ccc(C(=O)Nc3ccccc3)cn2)CC1.O=C(O)C(F)(F)F yielded an Inhibition of 53%.
